Screening results: PubChem, National Center for Advancing Translational Sciences (NCATS)
KB-V1 cytotox: kills drug-selected multidrug resistant KB-V1 cells; KB-V1 MDR cells viability, CellTiter-Glo, 72 h; Potency, µM (series often up to 46.1 µM), hits mostly cytotoxic; hit rate 3.4% among 400,000; AID 1347076; also: % is scaled to controls: 0 for no effect and ±100 for the full control effect; nearly all actives have a fitted effect of over 60% in size
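qHTS viability screen in drug-selected KB-V1 MDR cells: 72 h compound treatment at 37 degrees C, ATP luminescence end point.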
SW480 rerep: DNA re-replication induction in SW480 cells; SW480 DNA re-replication, Hoechst DNA content imaging, 48 h; Potency, µM (titrated, usually from 46.1 µM), for the others: at the top dose re-replication activation, hits mostly activators; hit rate 1.8% among 340,000; also: % of control where 0% means no effect; nearly all actives have a fitted effect of over 55% in size
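Compounds, transferred as 23 nL by pin tool, were incubated with cells for 48 hr; DNA content per nucleus was then quantified by Hoechst staining and fluorescence plate imaging.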
KB-3-1 tox: kills parental KB-3-1 adenocarcinoma cells | KB-3-1 viability, CellTiter-Glo ATP luminescence, 72 h | Potency, µM (series often up to 46.1 µM), usual class: cytotoxic | hit rate 1.4% among 400,000 | AID 1347075; also: % is scaled to controls: 0 for no effect and ±100 for the full control effect; nearly all actives have a fitted effect of over 60% in size
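Multi-concentration cytotoxicity screen in KB-3-1 cells grown in DMEM lacking phenol red with 10% FBS. After 72 h at 37 °C with compound, ATP-dependent luminescence was recorded.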
HT1080NT lethal: kills 2HG-producing HT-1080-NT fibrosarcoma cells. HT-1080-NT fibrosarcoma viability, CellTiter-Glo ATP luminescence, 48 h. Potency, µM (top dose mostly 46.1 µM), for the others: at the highest dose activity, negative = less viability, hits mostly cytotoxic. hit rate 1.6% among 360,000. AID 686970;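 also: NT is the 2HG producing partner of a matched IDH1 knockdown line; 0% = DMSO-treated cells and -100% = media-only wells without cells; nearly all actives have a fitted effect of over 55% in size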
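Compounds were tested in concentration-response format on HT-1080-NT cells for 48 hours at 37 degrees C. Cell viability came from CellTiter-Glo luminescence; curves were classified by r2, response magnitude and activity.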
HT1080 IDH1KD tx: toxicity to HT-1080 IDH1 knockdown cells (counter line); HT-1080 IDH1 knockdown viability, ATP luminescence, 48 h; Potency, µM (top dose mostly 46.1 µM), for the others: top-dose activity, negative = toxicity, hits mostly cytotoxic; hit rate 2% among 360,000; AID 686971;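 also: 0% = DMSO wells and -100% = cell-free medium wells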
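Viability of IDH1-knockdown HT-1080 fibrosarcoma cells was assessed by CellTiter-Glo after 48 h at 37 °C with titrated compound; concentration-effect curves were classified by fit quality and response size.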
MCF10A rerep: induces DNA re-replication in MCF 10a normal breast cells; MCF 10A DNA re-replication, Hoechst nuclear intensity, 48 h; Potency, µM (doses to about 46.1 µM), inactives show top-dose activity, positive = re-replication, usual class: activators; hit rate 2.9% among 350,000; also: % of control where 0% means no effect; nearly all actives have a fitted effect of over 50% in size
An asterisk follows results filed as active; i = inactive; ? = inconclusive; . = no result shown; [ ] = remark or other dose. Hits are enriched below; roughly 8% of the tested compounds scored in any of these assays. Calls follow the shape of the dose curve; as a rule, active = well fitted curve in the direction sought with a large enough effect; inconclusive = small, poorly fitted or top-dose-only effect, or another doubt; inactive = no such curve, though single readings can be large; an effect the other way counts as inactive or inconclusive. Potency is read from the fitted curve at half-maximal effect.

SMILES | KB-V1 cytotox | SW480 rerep | KB-3-1 tox | HT1080NT lethal | HT1080 IDH1KD tx | MCF10A rerep
Cn1c(=N)c(S(=O)(=O)c2ccccc2)cc2c(=O)n3ccccc3nc21 | i | ? | i | -12% | -14% | 18µM*
COc1ccc(O)c(CNc2ccccc2F)c1 | i | -16% | i | 9% | 19% | -10%
Cc1nc(-c2ccc(F)cc2)c(CC(=O)N(C)CC(=O)Nc2ccccc2Cl)s1 | 3.7µM* | -3% | i | 0% | -12% | 1%
O=C(Nc1cccc(C(F)(F)F)c1)C1Cc2c(-c3ccccc3Oc3ccccc3)ccnc2O1 (stereo not drawn) | 18µM* | . | ? | ? | ? | .
Nc1cc(N)cc(N)c1 | i | . | i | . | . | .
CN1CCN(CCCNC(=O)c2ccc(Cn3c(=S)[nH]c4ccc(Br)cc4c3=O)cc2)CC1 | i | -5% | i | 9% | -21% | 0%
Cc1ccc(OCCOC(=O)Nc2ccccc2)cc1 | ? | -2% | i | -7% | 0% | 3%
Fc1ccccc1CNc1nc(NCC2CC2)nc2ccsc12 | i | . | i | 23µM* | 21µM* | .
CCN(CC)C(=O)Oc1ccc2c(=O)c(-c3ccc(OC)cc3)c(C)oc2c1 | 9.2µM* | 2% | i | -4% | -22% | ?
Cc1cccc(C(=O)NCC(c2ccco2)N2CCc3ccccc32)c1 (stereo not drawn) | i | -516% | i | -15% | -8% | ?
COc1cc(/C=N/N(C)C)ccc1OC(=O)c1ccco1 | i | 3% | ? | -2% | 9% | 14%
CCn1c(/C=C/c2c(C)n(CC)c3ccccc23)nc2ccccc2c1=O | 1.6µM* | 2% | i | 11% | 15% | ?
COc1cc(NC(=O)Cn2ncc(Cl)c(Cl)c2=O)c(C)cc1[N+](=O)[O-] | i | ? | i | 7.3µM* | 2.6µM* | 3.7µM*
COc1ccccc1OCCCC(=O)NCc1ccco1 | i | 0% | i | 12% | 17% | -2%
CCc1nnc(NC(=O)c2ccc(S(=O)(=O)N(CC(C)C)CC(C)C)cc2)o1 | ? | 18% | ? | ? | ? | 8.9µM*
N=C1C=CC(=C(c2ccc(N)cc2)c2ccc(N)cc2)C=C1 | i | ? | 3.7µM* | 23µM* | 7.3µM* | ?
COCCCN1C(=O)c2ccccc2C1C(=O)NC1CCCCCC1 (stereo not drawn) | ? | -10% | i | 8% | 5% | 7%
COc1cc(OC)c(CN2CCC(Cc3ccccc3)CC2)cc1Br | i | 19% | ? | -26% | -23% | 12µM*
O=C(CCS(=O)(=O)c1ccccc1)Nc1nnc(C(F)(F)F)s1 | ? | 13µM* | ? | ? | 18µM* | 23µM*
CCOC(=O)c1cc(S(=O)(=O)N2CCc3ccccc32)cn1C | i | -1% | i | 0% | 0% | 5%
O=S1(=O)N=C(Nc2ccc(N3CCOCC3)cc2)c2ccccc21 | i | -9% | i | 7% | 12% | -1%
CC(C)(C)c1cc(N)n2nc(C(C)(C)C)cc2n1 | i | -27% | i | 10% | 0% | 10%
CCCC1NC(=O)c2cc3ccccc3cc2-n2c1nc1cc(Cl)ccc1c2=O (stereo not drawn) | 12µM* | . | 18µM* | -2% | -2% | .
CC1=CC(C)(C)NC(=S)N1c1ccc(C)c(C)c1 | i | -21% | ? | 2% | -4% | 3%
O=C(Nc1cccc(Cl)c1)C1C2CCC3C(CCC21)C3(Cl)Cl (stereo not drawn) | 21µM* | 7% | ? | ? | ? | -7%
SMILES | KB-V1 cytotox | SW480 rerep | KB-3-1 tox | HT1080NT lethal | HT1080 IDH1KD tx | MCF10A rerep
CN(C)C(CNC(=O)C1CCN(S(=O)(=O)c2ccc(Cl)cc2)CC1)c1ccccc1 (stereo not drawn) | i | 25% | i | -22% | -5% | 2%
O=C(CCc1ccccc1)Nc1ccc(Cl)cn1 | ? | 6.5µM* | 5.8µM* | 5.8µM* | 2.9µM* | 5.8µM*
Cc1cc(Cl)nc(-c2ccccc2O)n1 | i | -12% | i | -2% | -4% | ?
Clc1ccccc1C1=Nn2c(nnc2-c2ccncc2)SC1 | ? | 10% | i | -29% | -10% | 7%
CCCCCCN1C=CC(=C/C=C(\C#N)C(=O)OCC)C=C1 | 8.2µM* | -3% | i | -8% | 3% | 6%
Cn1c(=O)c2c(nc(N3CCCCCC3)n2Cc2cccc3ccccc23)n(C)c1=O | ? | -7% | 18µM* | -5% | -29% | ?
COCCNC(=S)NCCc1ccc(Cl)cc1Cl | i | 16µM* | i | -19% | -27% | 1%
C#Cc1cccc(Nc2nc(NCCOC)nc3ccsc23)c1 | i | . | i | ? | ? | .
CN(C)c1ccc(N=Nc2ccccc2C(=O)OCC(=O)N(C)c2ccccc2)cc1 | i | -4% | i | -1% | 1% | 14%
NC(=O)C1CCCN(CCc2ccccc2)C1 (stereo not drawn) | i | -6% | i | 8% | 3% | -4%
COc1ccccc1-c1cc(SC)c(C#N)c(=O)o1 | i | 18µM* | i | 1% | 0% | 7.3µM*
O=C(CSc1nc2ncc(Cl)cc2[nH]1)c1c[nH]c2ccccc12 | i | 25% | i | -9% | -5% | 23µM*
COc1ccc(-c2cc(C(=O)OCC(=O)N3CCOCC3)c3ccccc3n2)cc1 | ? | 20% | i | -1% | -16% | 16µM*
CCc1cc(-c2[nH]ncc2-c2ccc(OC)cc2)c(O)cc1O | ? | 11% | ? | ? | ? | -23%
COc1ccc(CNc2ccc3c(c2)ncn3-c2ccccc2OC)cc1 | 16µM* | ? | i | -9% | -18% | 18%
CC(=O)Nc1ccc(NC(=O)C(C)OC(=O)C(C)SCC(=O)Nc2ccc(C)cc2)cc1 (stereo not drawn) | i | -1% | i | 2% | 3% | 0%
